Test results: PubChem BioAssay (NCATS)
Results filed as inconclusive are left out. Activity calls are given as the source filed them. Unless noted, the call rests on the fitted dose curve; in most records, active means well fitted curve in the direction sought with a large enough effect; inconclusive means small, poorly fitted or top-dose-only effect, or another doubt; inactive means no such curve, though single readings can be large; an effect the other way counts as inactive or inconclusive.

What was measured:
[1] = target: DNA polymerase III PolC-type (Bacillus subtilis (strain 168)) (UniProt P13267); assay: qHTS Validation Assay for the Inhibitors of DNA Replication in Gram-Positive Bacteria (AID 485295);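 further: PicoGreen fluorescence of double-stranded DNA made on primed circular M13 template; series mostly up to about 57 µM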
Sequence of DNA polymerase III PolC-type (Bacillus subtilis (strain 168)) (P13267 whole entry, looked up): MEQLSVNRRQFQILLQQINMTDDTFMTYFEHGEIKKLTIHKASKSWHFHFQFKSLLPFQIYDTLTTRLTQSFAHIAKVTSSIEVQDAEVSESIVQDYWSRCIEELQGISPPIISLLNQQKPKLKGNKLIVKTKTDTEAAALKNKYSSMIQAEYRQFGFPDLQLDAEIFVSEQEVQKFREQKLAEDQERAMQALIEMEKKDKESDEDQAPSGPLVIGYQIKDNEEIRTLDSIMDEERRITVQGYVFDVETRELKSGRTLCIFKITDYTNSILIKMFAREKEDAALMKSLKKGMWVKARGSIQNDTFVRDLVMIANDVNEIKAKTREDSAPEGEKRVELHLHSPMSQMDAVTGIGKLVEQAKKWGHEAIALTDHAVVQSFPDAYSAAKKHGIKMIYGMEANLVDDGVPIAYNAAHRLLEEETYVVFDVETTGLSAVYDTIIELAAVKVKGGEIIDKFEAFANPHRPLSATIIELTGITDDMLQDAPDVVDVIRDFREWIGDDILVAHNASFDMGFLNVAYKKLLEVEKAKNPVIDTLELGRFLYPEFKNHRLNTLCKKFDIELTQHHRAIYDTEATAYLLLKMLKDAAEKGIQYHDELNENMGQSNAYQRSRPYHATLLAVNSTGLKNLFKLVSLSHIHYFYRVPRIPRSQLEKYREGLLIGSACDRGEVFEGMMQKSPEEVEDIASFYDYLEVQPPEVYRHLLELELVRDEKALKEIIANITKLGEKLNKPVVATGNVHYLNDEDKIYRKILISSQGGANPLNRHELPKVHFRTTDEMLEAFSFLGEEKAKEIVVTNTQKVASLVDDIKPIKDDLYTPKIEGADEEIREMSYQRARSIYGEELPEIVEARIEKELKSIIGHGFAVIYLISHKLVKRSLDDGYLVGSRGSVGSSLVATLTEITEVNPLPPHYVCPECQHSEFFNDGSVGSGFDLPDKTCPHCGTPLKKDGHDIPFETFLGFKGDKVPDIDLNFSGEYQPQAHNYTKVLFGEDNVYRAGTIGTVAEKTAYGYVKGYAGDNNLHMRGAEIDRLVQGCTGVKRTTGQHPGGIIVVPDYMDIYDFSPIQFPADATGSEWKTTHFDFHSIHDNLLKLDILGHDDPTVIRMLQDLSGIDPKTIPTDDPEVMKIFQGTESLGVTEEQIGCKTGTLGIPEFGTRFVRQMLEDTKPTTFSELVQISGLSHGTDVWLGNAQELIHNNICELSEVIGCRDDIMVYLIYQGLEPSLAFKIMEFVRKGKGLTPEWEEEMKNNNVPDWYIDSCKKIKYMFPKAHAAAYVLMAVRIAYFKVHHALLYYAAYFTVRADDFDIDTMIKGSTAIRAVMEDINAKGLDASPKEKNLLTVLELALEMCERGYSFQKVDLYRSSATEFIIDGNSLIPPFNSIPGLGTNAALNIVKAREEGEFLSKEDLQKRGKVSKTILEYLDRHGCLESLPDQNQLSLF
Method in brief: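 Reconstituted B. subtilis holoenzyme (Pol III, beta clamp, SSB, primase) was preincubated with compound at room temperature, then given single-stranded circular M13Gori plus dNTPs and NTPs. EDTA-containing PicoGreen stopped the reaction, and dsDNA product was read by fluorescence.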

[2] = target: Tumor susceptibility gene 101 protein (Homo sapiens) (UniProt Q99816); assay: qHTS Validation Assay for Iinhibitors of HIV-1 Budding by Blocking the Interaction of PTAP/TSG101 (AID 485342; calls by dose curve)
Sequence of Tumor susceptibility gene 101 protein (Homo sapiens) (Q99816 whole entry, looked up, the tested form may be a part): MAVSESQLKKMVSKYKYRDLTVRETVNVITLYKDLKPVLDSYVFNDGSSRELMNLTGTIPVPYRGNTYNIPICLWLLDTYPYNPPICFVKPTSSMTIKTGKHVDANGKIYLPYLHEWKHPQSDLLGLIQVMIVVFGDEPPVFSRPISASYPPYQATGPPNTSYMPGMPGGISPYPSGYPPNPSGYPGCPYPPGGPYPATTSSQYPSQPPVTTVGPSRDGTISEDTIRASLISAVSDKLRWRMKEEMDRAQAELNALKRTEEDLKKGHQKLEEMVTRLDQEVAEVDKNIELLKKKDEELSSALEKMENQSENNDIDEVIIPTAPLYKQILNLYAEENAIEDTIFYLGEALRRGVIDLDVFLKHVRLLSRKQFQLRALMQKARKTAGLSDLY
Method in brief: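 Tsg101 binding domain (10 uM final) in pH 7.5 HEPES/NaCl/Tween 20/EDTA/TCEP buffer was mixed with pin-transferred compounds, then FITC-labeled PTAP peptide (50 nM final) was added; after 20 min at r.t., fluorescence polarization was read.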

[3] = qHTS Validation Assay to Find Inhibitors of Chronic Active B-Cell Receptor Signaling (AID 485345; active means well fitted curve in the direction sought with a large enough effect in the main read-out, with a control signal flat, not every such curve was filed as active)
Method in brief: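 TMD8 ABC-DLBCL cells with dox-inducible green luciferase–IκBα fusion and red native luciferase; compounds 46 uM–3 nM, 4 h at 37C with doxycycline in 0.5% FBS IMDM. Green/red ratio normalized to basal and 10 uM MG-132.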

[4] = target: Beta-2 adrenergic receptor (Homo sapiens) (UniProt P07550); assay: qHTS validation assay of beta-arrestin-biased ligands of beta2-adrenergic receptor (AID 485366)
Sequence of Beta-2 adrenergic receptor (Homo sapiens) (P07550 whole entry, looked up): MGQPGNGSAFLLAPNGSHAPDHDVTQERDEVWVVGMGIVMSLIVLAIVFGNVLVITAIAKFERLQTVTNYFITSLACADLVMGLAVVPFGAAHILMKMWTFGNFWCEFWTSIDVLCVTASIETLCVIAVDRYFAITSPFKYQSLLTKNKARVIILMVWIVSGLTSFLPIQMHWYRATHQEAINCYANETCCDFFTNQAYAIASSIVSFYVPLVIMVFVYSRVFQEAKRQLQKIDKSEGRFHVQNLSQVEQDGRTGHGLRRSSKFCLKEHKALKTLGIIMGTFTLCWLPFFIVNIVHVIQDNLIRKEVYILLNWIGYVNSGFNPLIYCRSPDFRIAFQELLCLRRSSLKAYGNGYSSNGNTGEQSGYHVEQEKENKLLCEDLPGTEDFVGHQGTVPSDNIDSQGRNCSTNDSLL
Method in brief: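 Agonist activity is measured as luciferase luminescence downstream of beta-arrestin recruitment to recombinant beta2-AR in Tango cells. Exposure lasts 18 hr at 37 degrees C, and curves are categorized by r2, response size and activity.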

[5] = target: ATP-dependent 6-phosphofructokinase (Trypanosoma brucei brucei) (UniProt O15648); assay: qHTS Validation Assay to Find Inhibitors of T. brucei phosphofructokinase (AID 485368); settings: outcome: dose series up to 57.5 µM
Sequence of ATP-dependent 6-phosphofructokinase (Trypanosoma brucei brucei) (O15648 whole entry, looked up): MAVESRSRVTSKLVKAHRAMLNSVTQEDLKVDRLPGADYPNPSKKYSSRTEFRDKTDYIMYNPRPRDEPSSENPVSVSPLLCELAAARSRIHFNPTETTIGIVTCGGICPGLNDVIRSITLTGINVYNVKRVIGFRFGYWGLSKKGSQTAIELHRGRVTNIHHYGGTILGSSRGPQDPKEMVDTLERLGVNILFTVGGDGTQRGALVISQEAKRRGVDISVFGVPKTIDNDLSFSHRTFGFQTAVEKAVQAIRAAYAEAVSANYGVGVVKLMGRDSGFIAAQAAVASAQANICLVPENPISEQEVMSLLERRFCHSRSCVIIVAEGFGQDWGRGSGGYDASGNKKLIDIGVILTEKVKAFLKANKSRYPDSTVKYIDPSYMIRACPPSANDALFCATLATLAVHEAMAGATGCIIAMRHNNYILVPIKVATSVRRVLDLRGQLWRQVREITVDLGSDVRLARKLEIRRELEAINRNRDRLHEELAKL
Method in brief: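 Inhibition derived from concentration-response curves of luminescence, ranked by r2, response size and curve class; the underlying reaction used 1.25 nM PFK, 0.1 mM ATP and 0.5 mM F6P, 45 min, room temperature.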

[6] = target: Thioredoxin reductase 1, cytoplasmic (Rattus norvegicus) (UniProt O89049); assay: qHTS Assay for Substrates of Mammalian Selenoprotein Thioredoxin Reductase 1 (TrxR1) (AID 488772);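 further: series mostly up to about 57 µM; a drop in NADPH fluorescence below the no-compound background marks a TrxR1 substrate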
Sequence of Thioredoxin reductase 1, cytoplasmic (Rattus norvegicus) (O89049 whole entry, looked up): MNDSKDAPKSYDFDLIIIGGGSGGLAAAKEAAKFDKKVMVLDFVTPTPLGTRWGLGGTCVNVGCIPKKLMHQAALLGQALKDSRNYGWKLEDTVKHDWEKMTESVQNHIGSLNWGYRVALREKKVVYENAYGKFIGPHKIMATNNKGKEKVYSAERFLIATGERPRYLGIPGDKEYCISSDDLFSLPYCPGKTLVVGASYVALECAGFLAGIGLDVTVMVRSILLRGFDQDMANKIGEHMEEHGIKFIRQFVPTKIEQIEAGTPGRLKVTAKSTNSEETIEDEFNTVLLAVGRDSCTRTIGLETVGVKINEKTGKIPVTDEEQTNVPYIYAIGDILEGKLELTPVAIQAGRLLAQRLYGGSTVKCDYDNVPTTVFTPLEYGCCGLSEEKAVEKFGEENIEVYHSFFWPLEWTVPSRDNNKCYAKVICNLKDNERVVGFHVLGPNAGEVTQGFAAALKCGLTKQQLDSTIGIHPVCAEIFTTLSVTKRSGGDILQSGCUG
Method in brief: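 In this dual-purpose format, potential substrates are identified from the first fluorescence read after selenite addition, not from the 8-minute delta. Rat enzyme is preincubated with NADPH and then with compound at ~22 deg C.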

[7] = target: Flap endonuclease 1 (Homo sapiens) (UniProt P39748); assay: qHTS Validation Assay for the Inhibitors of Human Flap endonuclease 1 (FEN1) (AID 488816)
Sequence of Flap endonuclease 1 (Homo sapiens) (P39748 whole entry, looked up): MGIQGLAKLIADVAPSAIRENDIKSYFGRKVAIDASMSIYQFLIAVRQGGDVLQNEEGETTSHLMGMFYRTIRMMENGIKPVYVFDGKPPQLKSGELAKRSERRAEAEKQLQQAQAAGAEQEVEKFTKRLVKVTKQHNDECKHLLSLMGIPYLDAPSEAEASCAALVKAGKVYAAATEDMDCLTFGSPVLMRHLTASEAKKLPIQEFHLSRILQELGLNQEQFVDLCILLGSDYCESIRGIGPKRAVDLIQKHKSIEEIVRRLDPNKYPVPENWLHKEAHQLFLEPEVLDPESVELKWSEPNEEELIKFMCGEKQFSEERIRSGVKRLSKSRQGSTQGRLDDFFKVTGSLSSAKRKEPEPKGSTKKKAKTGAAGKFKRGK
Method in brief: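 Steps: add FEN1 (10 nM reagent) or buffer only; pin compounds; hold 15 min at room temperature; start with substrate, 50 nM final; read at 0 and 15 min; correct, normalize and fit a four-parameter Hill curve.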

[8] = target: M-phase phosphoprotein 8 (Homo sapiens) (UniProt Q99549); assay: qHTS Validation Assay for Inhibitors for MPP8 Chromodomain Interactions with Methylated Histone Tails (AID 488949);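 further: AlphaScreen signal from MPP8 chromodomain bound to biotinylated H3K9me3 peptide; top concentration of the series differs between compounds; nearly all actives have a fitted effect of over 55% in size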
Method in brief: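 MPP8 (50 nM) was preincubated with biotinylated H3(1-18)K9me3 peptide (50 nM) in PBS pH 7.4, 0.01% Tween-20 for 30 min at room temperature, then with compounds for 30 min; binding was detected by AlphaScreen.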

[9] = target: Chromobox protein homolog 1 (Homo sapiens) (UniProt P83916); assay: qHTS Validation Assay for Inhibitors of HP1-beta Chromodomain Interactions with Methylated Histone Tails (AID 488953); further: nearly all actives have a fitted effect of over 50% in size; further: potency means the concentration at half of the fitted maximal effect
Sequence of Chromobox protein homolog 1 (Homo sapiens) (P83916 whole entry, looked up): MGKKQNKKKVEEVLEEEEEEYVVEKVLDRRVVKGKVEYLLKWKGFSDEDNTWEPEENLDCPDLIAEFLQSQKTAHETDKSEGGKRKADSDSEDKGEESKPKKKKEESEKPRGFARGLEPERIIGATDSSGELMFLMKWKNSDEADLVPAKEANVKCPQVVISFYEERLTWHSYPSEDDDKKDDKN
Method in brief: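 AlphaScreen proximity signal from streptavidin donor and nickel chelate acceptor beads (final 10 ug/mL) after 30 min dark incubation. Compounds had 30 min at room temperature with preformed complex of 50 nM HP1-beta and 50 nM b-H3(1-18)K9me3 in PBS pH 7.4 with 0.01% Tween-20.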

[10] = target: Methanococcus maripaludis chaperonin (MmCpn) (UniProt Q6LX38); assay: High-Throughput Screening for Modulators of Cytosolic Chaperonin Activity: MmCpn Primary Screen (AID 488978);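 further: 50 nM MmCpn enzyme hydrolysing 30 µM ATP at 37 °C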
Sequence of Methanococcus maripaludis chaperonin (MmCpn) (Q6LX38 1-543): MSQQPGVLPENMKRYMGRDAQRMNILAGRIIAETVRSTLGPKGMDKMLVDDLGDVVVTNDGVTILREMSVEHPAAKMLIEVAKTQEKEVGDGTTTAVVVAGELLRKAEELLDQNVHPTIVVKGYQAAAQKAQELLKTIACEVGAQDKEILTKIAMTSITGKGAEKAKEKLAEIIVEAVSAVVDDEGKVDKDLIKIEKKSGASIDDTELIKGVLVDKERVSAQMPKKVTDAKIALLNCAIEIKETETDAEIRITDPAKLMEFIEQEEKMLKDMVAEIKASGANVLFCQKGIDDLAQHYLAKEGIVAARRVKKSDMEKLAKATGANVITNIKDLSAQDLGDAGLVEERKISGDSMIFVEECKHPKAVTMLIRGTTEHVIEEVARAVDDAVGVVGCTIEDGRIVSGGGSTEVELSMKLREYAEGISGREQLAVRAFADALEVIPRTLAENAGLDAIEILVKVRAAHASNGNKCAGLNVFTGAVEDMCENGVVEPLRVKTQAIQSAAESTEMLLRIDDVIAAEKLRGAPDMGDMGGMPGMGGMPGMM
Method in brief: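 MmCpn (50 nM final) was preincubated with compound 5 min at RT, then 30 uM ATP (final) was added and the reaction ran 10 min at 37C. ADP produced was detected by Transcreener HTRF (ex 320 nm; em 590/665 nm).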

[11] = target: D(1A) dopamine receptor (Homo sapiens) (UniProt P21728); assay: HTS Assay for Allosteric Agonists of the Human D1 Dopamine Receptor: Primary Screen for Agonists (AID 488981); further: potency means the concentration at half of the fitted maximal effect
Sequence of D(1A) dopamine receptor (Homo sapiens) (P21728 whole entry, looked up): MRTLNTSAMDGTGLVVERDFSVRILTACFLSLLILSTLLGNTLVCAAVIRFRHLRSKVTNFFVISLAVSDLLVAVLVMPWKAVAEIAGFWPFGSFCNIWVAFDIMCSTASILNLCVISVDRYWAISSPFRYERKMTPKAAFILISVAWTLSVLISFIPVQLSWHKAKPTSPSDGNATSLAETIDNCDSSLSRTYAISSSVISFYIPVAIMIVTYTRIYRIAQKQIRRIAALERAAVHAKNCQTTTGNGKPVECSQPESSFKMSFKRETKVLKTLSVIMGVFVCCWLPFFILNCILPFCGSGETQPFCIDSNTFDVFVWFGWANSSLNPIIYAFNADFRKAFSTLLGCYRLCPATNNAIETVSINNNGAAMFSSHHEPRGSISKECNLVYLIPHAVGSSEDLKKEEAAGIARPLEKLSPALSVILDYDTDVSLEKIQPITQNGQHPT
Method in brief: (§1)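 Tetracycline-induced HEK293 T-REx cells force-coupled to calcium signalling were incubated overnight at 30 C and dye-loaded at room temperature. Calcium flux over 180 s after compound addition flagged agonists; a further 180 s read after EC20 dopamine flagged potentiators.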

[12] = target: D(1A) dopamine receptor (Homo sapiens) (UniProt P21728); assay: HTS Assay for Allosteric Agonists of the Human D1 Dopamine Receptor: Primary Screen for Potentiators (AID 488982)
Method in brief: as §1

[13] = target: D(1A) dopamine receptor (Homo sapiens) (UniProt P21728); assay: HTS Assay for Allosteric Agonists of the Human D1 Dopamine Receptor: Primary Screen for Antagonists (AID 488983);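 further: calcium flux response to an EC80 dopamine challenge measured with no-wash dye; nearly all actives have a fitted effect of over 65% in size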
Method in brief: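 Calcium-flux read-out in inducible HEK293 T-REx cells expressing D1, dye-loaded 30–90 min at room temperature. Kinetic reads: 180 s after compound (agonist phase), then 180 s after an EC80 dopamine challenge.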

[14] = Validation screen for small molecules that induce genotoxicity in human embryonic kidney (HEK293T) cells expressing luciferase-tagged ELG1 (AID 493106)
Method in brief: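 ELG1-luciferase reporter readout (ONE-Glo, 30 min, room temperature) after 16 hr compound treatment at 37 °C of HEK293T cells at 2,000 per well. Rising luminescence flags genotoxic stress.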

[15] = Quantitative high throughput screen for delayed death inhibitors of the malarial parasite plastid, 96 hour incubation (AID 488745); further: nearly all actives have a fitted effect of over 70% in size; further: potency means the concentration at half of the fitted maximal effect
Method in brief: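 Decreased firefly luciferase luminescence indicates inhibited growth of reporter-integrated P. falciparum after two generations (96 h, 37 C, 5% CO2). Infected erythrocytes at 0.1% parasitemia, 2% hematocrit, in Albumax-supplemented RPMI 1640.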

[16] = Quantitative high throughput screen for delayed death inhibitors of the malarial parasite plastid, 48 hour incubation (AID 488752); further: nearly all actives have a fitted effect of over 65% in size; further: potency means the concentration at half of the fitted maximal effect
Method in brief: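 One-generation (48 h) growth assay: a decrease in luciferase signal from an integrated reporter in P. falciparum-infected red cells (0.1% parasitemia, 2% hematocrit) after compound exposure at 37 C indicates parasite inhibition.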

[17] = target: Thioredoxin reductase 1, cytoplasmic (Rattus norvegicus) (UniProt O89049); assay: qHTS Assay for Inhibitors of Mammalian Selenoprotein Thioredoxin Reductase 1 (TrxR1) (AID 488773); settings: Potency: inhibition;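 further: drop in NADPH fluorescence over an 8 min run after selenite addition; series mostly up to about 57 µM; nearly all actives have a fitted effect of over 40% in size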
Method in brief: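 Inhibition is scored from the loss of NADPH fluorescence between first and last reads of an 8-min kinetic run. Selenite (400 uM) was the substrate, added after 15 min compound preincubation at room temperature.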

[18] = target: Transient receptor potential cation channel subfamily V member 1 (Homo sapiens) (UniProt Q8NER1); assay: HTS Assay for Compounds that Act as Enhancers of the Vanilloid Receptor 1 (AID 488979)
Method in brief: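 TRPV1-expressing cells loaded with Fluo-8 calcium dye; compounds added and calcium influx read kinetically for 3 min (agonist phase), then capsaicin at EC20 added and read 2 min more for enhancement. Fluorescence ex 480/em 520 nm.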

[19] = target: Thyrotropin receptor (Homo sapiens) (UniProt P16473); assay: qHTS Assay for Antagonists of the Thyroid Stimulating Hormone Receptor (AID 488980); further: series mostly up to about 58 µM
Method in brief: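 HEK293 cells transfected with human TSHR, suspended in HEPES-buffered HBSS with 70 uM RO 20-1724, were treated with compounds plus TSH at EC80 (4 nM final). cAMP was measured by competitive HTRF (cryptate anti-cAMP antibody, cAMP-d2 acceptor).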

[20] = target: ATP-dependent 6-phosphofructokinase (Trypanosoma brucei brucei) (UniProt O15648); assay: qHTS Assay to Find Inhibitors of T. brucei phosphofructokinase: hit validation (AID 492961);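 further: luminescence reports ADP formed as PFK phosphorylates fructose-6-phosphate with ATP; series mostly up to about 51 µM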
Method in brief: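 PFK 1.25 nM, F6P 0.5 mM, ATP 0.1 mM, MgCl2 5 mM, 0.1 M TEA pH 8.0, Tween20 0.01%, BSA 0.1%; 45 min RT. ADP-Glo two-step detection, luminescence. qHTS titration; curve fitting with curve-class categorization.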

Measured: Potency

C[C@@H](O)[C@H]1C(=O)N2C(C(=O)O)=C(SCCN=CN)C[C@H]12
not listed: [15] | [16] | [17] | [18] | [19] | [20]
inactive: all other assays above

CNC1(C)C2CCC(C2)C1(C)C (centres undefined)
not listed: [20]
inactive: all other assays above

CC(N=C(NC#N)Nc1ccncc1)C(C)(C)C (centres undefined)
not listed: [7] | [10] | [20]
inactive: all other assays above

c1ccc2c(c1)CCCC2C1=NCCN1 (centres undefined)
not listed: [12] | [20]
inactive: all other assays above

CN1C(=O)CC[C@H]1c1cccnc1
not listed: [14] | [15] | [16] | [17] | [18] | [19] | [20]
inactive: all other assays above

Cc1ccc(=O)n(-c2ccccc2)c1
not listed: [14] | [17] | [20]
inactive: all other assays above

CC(=O)Oc1cc(C(C)C)c(OCCN(C)C)cc1C
not listed: [14]
inactive: all other assays above

NC(N)=N/N=C/c1c(Cl)cccc1Cl
not listed: [7] | [10] | [12] | [13] | [14] | [15] | [20]
inactive: all other assays above

COC(=O)C1=C(C)NC(C)=C(C(=O)OC(C)(C)CN(C)CCC(c2ccccc2)c2ccccc2)C1c1cccc([N+](=O)[O-])c1 (centres undefined)
active: [9] 25.1 µM
not listed: [8] | [15] | [16] | [18] | [19]
inactive: all other assays above

O=C(CCNNC(=O)c1ccncc1)NCc1ccccc1
not listed: [20]
inactive: all other assays above

CCCNC(C)C(=O)Nc1ccccc1C (centres undefined)
not listed: [9] | [10] | [16] | [20]
inactive: all other assays above

CO[C@@]1(NC(=O)CSCC#N)C(=O)N2C(C(=O)O)=C(CSc3nnnn3C)CS[C@@H]21
not listed: [9] | [17] | [19] | [20]
inactive: all other assays above

CCCCNC(=O)NS(=O)(=O)c1ccc(C)cc1
not listed: [19] | [20]
inactive: all other assays above

CCNC(=O)N1CCN(CCCC(c2ccc(F)cc2)c2ccc(F)cc2)CC1
active: [15] 1.65 µM | [16] 2.94 µM | [11] 15.8 µM
not listed: [6] | [7] | [9] | [13] | [14] | [17] | [18]
inactive: all other assays above

CC(C)(Oc1ccc(CCNC(=O)c2ccc(Cl)cc2)cc1)C(=O)O
not listed: [15] | [16] | [18] | [19]
inactive: all other assays above

NC(Cc1ccc(Cl)cc1)C(=O)O (centres undefined)
not listed: [9] | [10] | [17] | [20]
inactive: all other assays above
